Assay outcomes as filed in PubChem BioAssay.
LASV entry inh: blocks Lassa virus binding to or entry into cells | Lassa virus pseudotype entry inhibition, cell reporter | Potency, µM (doses to about 37.9 µM), usual class: inhibitors | 300,000 compounds, 1.2% hits | AID 540256; calls by dose curve; tested in HEK293 cells; further: nearly all actives have a fitted effect of over 50% in size
HCMV inh: human cytomegalovirus inhibition; AID 1259415; activity change, negative = inhibition, % at 57.5 µM; 410,000 compounds, 4.5% hits; HFF cells, HCMV-luciferase reporter, 72 h; hits give low values; in the data active means activity change below about -60%; inconclusive means no clear call, values can overlap the other calls; inactive means above about -39%
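Screen run at 2 compound doses on HFFs infected with reporter HCMV, MOI 1 PFU/cell. Luciferase activity from cell lysates at 72 h post infection gave inhibition relative to buffer-only and Salinomycin wells.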
Marburg entry inh: blocks Marburg virus binding to or entry into cells; AID 540276; 300,000 compounds, 1.8% hits; Potency, µM (top dose mostly 37.8 µM), usual class: inhibitors; Marburg virus pseudotyped entry inhibition, cell reporter; calls by dose curve; tested in HEK293 cells
FMDV antiviral: foot and mouth disease virus antiviral activity; FMDV antiviral cell-based qHTS; Potency, µM (titrated, usually from 57.9 µM), actives largely listed as inhibitors; 410,000 compounds, 1.2% hits; AID 1159524; calls by dose curve; tested in HEK293T cells; further: read-out not given here; nearly all actives have a fitted effect of over 45% in size
Large screens that a line does not name were inactive; ! = not confirmed by another sample. A selection: hits, their analogues and other compounds. The true share with any hit is near 6.2%.

COc1ccc(-c2c(C)[nH]n3c(=O)c(Cc4ccccc4)c(C)nc23)cc1	LASV entry inh inconclusive, HCMV inh -88, Marburg entry inh inconclusive
Nc1ccn(C2OC(COP(=O)(O)O)C(O)C2O)c(=O)n1 (stereo not given)	HCMV inh -97, Marburg entry inh inconclusive
CCCCCC1(C)NC(=S)N(c2ccccc2)N1 (stereo not given)	none
CCN1CCC(N(Cc2ccc(F)cc2)C(=O)Nc2cc(Cl)ccc2C(=O)OC)CC1	LASV entry inh inconclusive, FMDV antiviral inconclusive (no result: Marburg entry inh)
CNc1cncc(-c2c(OC)cccc2OC)n1	HCMV inh -103 (no result: LASV entry inh, Marburg entry inh)
Cc1cc2c(cc1C)CSC(c1c(O)ccc3ccccc13)SC2	LASV entry inh inconclusive, HCMV inh -74, Marburg entry inh inconclusive, FMDV antiviral inconclusive
Nc1nonc1-n1nnc(C(=O)N/N=C/c2cccc(Cl)c2)c1CN1CCCCCC1	none (no result: LASV entry inh, Marburg entry inh)
Cc1ccccc1NC(=O)CCS(=O)(=O)c1ccc(Br)cc1	none (no result: LASV entry inh, Marburg entry inh)
N#Cc1cc(N2CCCCC2)c([N+](=O)[O-])cc1C#N	HCMV inh -64
N#CC1=C2N=C(N)c3ccccc3N2C2=C(C(=O)CCC2)C1c1ccc(Cl)cc1 (stereo not given)	LASV entry inh inconclusive, HCMV inh -91
CCOC(=O)c1sc(NC(=O)C2CC(=O)N(c3ccc4c(c3)OCCO4)C2)nc1C (stereo not given)	none (no result: LASV entry inh, Marburg entry inh)
CCc1ccc(S(=O)(=O)NCc2cccs2)cc1	HCMV inh -66
CCOc1ccc(NC(=O)CN(C)C(=O)CCC2CCCCC2)cc1OCC	Marburg entry inh inconclusive
Cc1ccc2nc(NC3=NC4(CCCC4)C4=C(CCCC4=O)N3)oc2c1	FMDV antiviral 39.8µM (no result: LASV entry inh, Marburg entry inh)
CCOc1ccc(-c2nnc3ccc(SCC(=O)N4CCCCC4)nn23)cc1	none (no result: LASV entry inh, Marburg entry inh)
COc1cc(NC(=O)C2=C(N3CCOCC3)/C(=C/c3ccc(Cl)cc3)CC2)cc(OC)c1OC	Marburg entry inh 16µM, FMDV antiviral inconclusive
COc1ccccc1-c1c(C)[nH]n2c(=O)c(Cc3ccccc3)c(C)nc12	FMDV antiviral inconclusive (no result: LASV entry inh, Marburg entry inh)
C=CCN(C(=O)c1csnn1)C(C(=O)NCc1ccc(F)cc1)c1sccc1C (stereo not given)	Marburg entry inh inconclusive
NS(=O)(=O)c1ccc(N/N=C/c2ccc(O)c(O)c2O)c([N+](=O)[O-])c1	Marburg entry inh inconclusive
Cc1sc2ncnc(N3CCN(S(=O)(=O)c4ccccc4)CC3)c2c1C	FMDV antiviral 20µM (no result: HCMV inh)
CCCCCCN1C[C@@H](n2cc(COC(=O)c3ccccc3)nn2)[C@H](O)C[C@@H]1c1ccc(C)cc1	HCMV inh -88.5 (no result: LASV entry inh, Marburg entry inh)
COc1ccc(CCNc2oc(COc3ccccc3F)nc2C#N)cc1	none
O=C(CSc1nc2c(sc3ccccc32)c(=O)n1-c1ccccc1)NCc1ccco1	LASV entry inh inconclusive, HCMV inh -80.7, Marburg entry inh inconclusive
O=C(CCc1nnc2ccc(N3CCC4(CC3)OCCO4)nn12)NCc1ccccc1Cl	none (no result: LASV entry inh, Marburg entry inh)
COc1ccc(CNCc2cc(C)c(OC)cc2C)c(OC)c1	none (no result: LASV entry inh, Marburg entry inh)
COc1cccc2cc(-c3cn4c(n3)sc3cc(F)ccc34)c(=O)oc12	LASV entry inh inconclusive (no result: Marburg entry inh)
COc1ccc2ccccc2c1/C=N/NC(=O)c1cccc(Br)c1	HCMV inh -67
COc1ccc(NC(=O)CSc2nc(=O)n(CCN3CCOCC3)c3c2CCC3)cc1	none
CN1C(=O)[C@@H]2[C@@H]3C[C@@H]([C@H]4ON=C(c5ccc(Cl)cc5Cl)[C@@H]34)[C@@H]2C1=O	none
O=C(NC(=S)N(CCc1ccccc1)CCc1ccccc1)c1ccco1	LASV entry inh 8.91µM, Marburg entry inh inconclusive
Cc1ccc(SCc2nc(N)nc(Nc3ccccc3C)n2)c(C)c1	HCMV inh -61
CC1CCCCN1S(=O)(=O)c1ccc(C(=O)Nc2nnc(-c3ccccc3Cl)o2)cc1 (stereo not given)	LASV entry inh inconclusive, HCMV inh inconclusive, Marburg entry inh 13µM, FMDV antiviral inconclusive
Cc1cccc(N2CCN(S(=O)(=O)c3cccc4nonc34)CC2C)c1 (stereo not given)	Marburg entry inh inconclusive, FMDV antiviral inconclusive
CC(=O)C(C(C)=O)c1c(Cl)c(O)c(O)c2c(C(=O)c3ccccc3)coc12	LASV entry inh 7.1µM, HCMV inh -107, Marburg entry inh inconclusive, FMDV antiviral inconclusive
CCCN(Cc1ccccc1)C(=S)Nc1ccc(OCC)cc1	LASV entry inh inconclusive, Marburg entry inh inconclusive
c1ccc(CN2CCC3(CC2)Nc2ccccc2S3)cc1	none (no result: LASV entry inh, Marburg entry inh)
CC(=O)Nc1cccc(-c2ccnc3c2CC(C(=O)NCCc2ccccc2)O3)c1 (stereo not given)	HCMV inh -86.1, FMDV antiviral inconclusive (no result: LASV entry inh, Marburg entry inh)
CCOc1ccc(CCn2c(-c3ccco3)nc3ccccc3c2=O)cc1OCC	LASV entry inh 6.5µM, HCMV inh -76, Marburg entry inh 2.3µM, FMDV antiviral inconclusive
Cc1c(C(=O)Nc2cccnc2)oc2ccc(Br)cc12	LASV entry inh inconclusive, Marburg entry inh 5µM
COc1cccc2c1C(=O)c1c(O)c3c(c(O)c1C2=O)C[C@@](O)(C(=O)CO)C[C@@H]3O[C@@H]1C[C@H](N)[C@H](O)[C@H](C)O1	none (no result: LASV entry inh, HCMV inh, Marburg entry inh)
C=CCn1c(C(CCCC)CC(O)COCCC)n[nH]c1=S (stereo not given)	none (no result: LASV entry inh, Marburg entry inh)
COc1ccc(/C=C/C(=O)C2C(=O)C=C(C)OC2=O)cc1O (stereo not given)	HCMV inh -77
CN(C)Cc1cc(C(C)(C)c2cc(CN(C)C)c(O)c(CN(C)C)c2)cc(CN(C)C)c1O	LASV entry inh inconclusive, Marburg entry inh 12µM
Cc1ccc(C)c(N(C(=O)Cn2nnc3ccccc32)C(C(=O)NC(C)(C)C)c2ccsc2)c1 (stereo not given)	HCMV inh -78 (no result: FMDV antiviral)
CC(C)C[C@@H](CN1C(N)=NC[C@@H]1C)NC(=O)CC12CC3CC(CC(C3)C1)C2	none (no result: LASV entry inh, Marburg entry inh)
COc1cc2ncnc(NCc3ccc(F)cc3)c2cc1OC	LASV entry inh inconclusive, Marburg entry inh inconclusive
CS(=O)(=O)c1ccc(S(=O)CC(=O)Oc2ccc(Cl)cc2)c([N+](=O)[O-])c1 (stereo not given)	LASV entry inh inconclusive, Marburg entry inh 11.2µM, FMDV antiviral 35.5µM (no result: HCMV inh)
Fc1ccc(-n2nnc(-c3cccnc3)n2)cc1	none (no result: LASV entry inh, Marburg entry inh)
CC1CN(CCOc2ccccc2C(C)C)CC(C)O1 (stereo not given)	none (no result: LASV entry inh, Marburg entry inh)
CCCCC[C@H](O)/C=C/C1C(=O)C=C[C@H]1C/C=C\CCCC(=O)OC (stereo not given in full)	HCMV inh -110, FMDV antiviral 25µM (no result: LASV entry inh, Marburg entry inh)
COc1ccc(/C=C/C(=O)c2cc(Br)ccc2OC(=O)c2ccco2)cc1OC	LASV entry inh inconclusive, Marburg entry inh 5.8µM!
CCOc1ccccc1CN1CCCC(C(=O)Nc2cccc(-n3cccn3)c2)C1 (stereo not given)	FMDV antiviral inconclusive (no result: LASV entry inh, Marburg entry inh)
O=S(=O)(NC1CCSc2ccccc21)c1ccccc1 (stereo not given)	Marburg entry inh inconclusive
